# According to PubChem BioAssay:
# Where “and” joins values, the source holds several entries; their conditions need not be identical. Identical values can stand only once. The source holds several records for some structures; these can differ, active in one and inactive in another. Calls of active or inactive are those of the source.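 The calls were made as follows, unless noted: active = z-score of at least 1.8 in each of two replicates, scored against plate mean and spread of sample wells; inactive = the rest.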
# Legend:
# [1] = molecular target: NAD(+) hydrolase SARM1 (Homo sapiens) (UniProt Q6SZW1); test: blocking NAD cleavage by SARM1 SAM-TIR – cell lysate, NAD-Glo luminescence (AID 1508614;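 active = compound whose remaining NAD level is above about 45 nM, limit read from the data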;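 also: higher remaining NAD means stronger inhibition of SARM1 NADase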); conditions: SAM-TIR HEK293T lysate NADase, at 1 µM, stronger effect = higher value
# [2] = molecular target: Mitogen-activated protein kinase 7 (Homo sapiens) (UniProt Q13164); test: Gal4-ERK5 driven luciferase induction – cell-based, HTS, primary screen (AID 1508626;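 active = luciferase signal above three times the same-plate solvent-only control wells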;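 also: luciferase driven by Gal4-ERK5 fusion binding five Gal4 sites before minimal TATA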); conditions: HeLa Gal4-ERK5 transactivation, 18 h, at 5 µM, stronger effect = higher value
# [3] = galactose survival enhancers in mitochondrial complex I cybrids – cell-based, galactose medium, ATP luminescence, primary screen (AID 1645843); conditions: complex I mutant cybrid cells, 72 h, stronger effect = higher value;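 also: positive z means more ATP and so rescue of galactose-driven cybrid death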
# [4] = growth inhibition, single agent or in combination, cell-based, chromothripsis tumors, cisplatin or BGB combos (AID 1671449; in the data active = inhibition above about 80%;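 also: cells exposed for 96 hours; 0% = vehicle DMSO and 100% = killing by high DMSO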); conditions: LFS_MB_P medulloblastoma cells
# [5] = growth inhibition, single agent and combos, cell-based, chromothripsis tumors, cisplatin or BGB combos (AID 1671450; in the data active = inhibition above about 80%;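 also: cells exposed to compound for four days; 0% = vehicle DMSO and 100% = cell killing by high DMSO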); conditions: HDN33 neuroblastoma cells, stronger effect = higher value
# [6] = growth inhibition, single agents and combos, ICB984, cell-based, cisplatin or BGB combos, synergistic combos for chromothripsis tumors (AID 1671451; call rule not given here;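 also: cells exposed for 96 hours before readout; 0% = vehicle DMSO and 100% = killing by high DMSO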); conditions: ICB984 medulloblastoma cells, drug combinations, stronger effect = higher value
# [7] = growth inhibition, single agents and combos, LFS_MB_1R, cell-based, cisplatin or BGB combos, synergistic combos for chromothripsis tumors (AID 1671452; in the data active = inhibition above about 80%;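 also: cells exposed for 96 hours before readout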); conditions: LFS_MB_1R medulloblastoma cells, stronger effect = higher value
# [8] = growth inhibition, single agents and combos, HTB85, cell-based, BGB or cisplatin IC20 combos, synergistic combos for chromothripsis tumors (AID 1671453; in the data active = inhibition above about 80%;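 also: cells exposed for 96 hours before readout; 0% = vehicle DMSO and 100% = high DMSO killing control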); conditions: HTB85 osteosarcoma cells, drug combinations, stronger effect = higher value
# [9] = growth inhibition, single agents and combos, CRL2098, cell-based, BGB or cisplatin IC20 combos, synergistic combos for chromothripsis tumors (AID 1671454; in the data active = inhibition above about 80%;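 also: cells exposed for 96 h before readout; 0% = vehicle DMSO and 100% = killing by high DMSO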); conditions: CRL2098 osteosarcoma cells, drug combinations, stronger effect = higher value
# [10] = growth inhibition, single agents and combos, HD-MB03, cell-based, BGB or cisplatin IC20 combos, synergistic combos for chromothripsis tumors (AID 1671455; in the data active = inhibition above about 83%;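 also: 0% = vehicle DMSO and 100% = high DMSO as cytotoxic control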); conditions: HD-MB03 medulloblastoma cells, stronger effect = higher value
# [11] = growth inhibition, single agents and combos, UWB1.289, cell-based, BGB or cisplatin combos, synergistic combos for chromothripsis tumors (AID 1671456; in the data active = inhibition above about 80%;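 also: cells exposed to compound for four days; 0% = vehicle DMSO and 100% = killing by high DMSO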); conditions: UWB1.289 ovarian carcinoma cells, stronger effect = higher value
# [12] = growth inhibition, single agents and combos, LFS_MB_2R, cell-based, cisplatin combos, synergistic combos for chromothripsis tumors (AID 1671457; in the data active = inhibition above about 80%;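 also: cells exposed to compound for four days before readout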); conditions: LFS_MB_2R medulloblastoma cells, stronger effect = higher value
# [13] = growth inhibition, MDA-MB-436, cell-based, BGB or cisplatin combos, synergistic combos for chromothripsis tumors (AID 1671458; call rule not given here;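 also: cells exposed for 96 hours; 0% = vehicle DMSO and 100% = killing by high DMSO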); conditions: MDA-MB-436 breast carcinoma growth inhibition, drug combinations, stronger effect = higher value
# [14] = UWB1.289_BRCA1 ovarian cancer growth, cell-based, BGB or cisplatin combinations (AID 1671459; in the data active = inhibition above about 80%); conditions: UWB1.289 BRCA1 ovarian carcinoma, drug combinations, stronger effect = higher value
# [15] = drug combination toxicity in non-malignant astrocytes – cell-based, BGB or cisplatin IC20 combos, cytotoxicity control for chromothriptic childhood tumor combination screen (AID 1671460; in the data active = inhibition above about 80%;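 also: cells exposed to compounds for 96 hours before viability readout; 0% = vehicle and 100% = killing control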); conditions: Human astrocytes, viability inhibition, drug combinations, at 0.5 µM, stronger effect = higher value
# [16] = BT084 cell growth, single and combined drugs, ICGC_MB145, cisplatin and BGB IC40 combos (AID 1671461; in the data active = inhibition above about 80%;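 also: cells exposed to drugs for 96 hours; 0% = vehicle DMSO and 100% = high DMSO full killing control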); conditions: BT084 medulloblastoma cells, drug combinations, stronger effect = higher value
# [17] = RCMB18 cell growth, single agent and combined, cisplatin and BGB IC40 combos (AID 1671462; in the data active = inhibition above about 80%;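 also: cells exposed to compound for four days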); conditions: RCMB18 medulloblastoma cells, stronger effect = higher value
# [18] = CRL1545 cell growth, single agent and combined, cisplatin and BGB IC20 combos (AID 1671464; in the data active = inhibition above about 80%;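 also: cells exposed to compound for 96 hours before readout; 0% = vehicle DMSO and 100% = high DMSO killing control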); conditions: CRL1545 osteosarcoma cells, stronger effect = higher value
# [19] = measured here: combination with BGB IC40, at 0.05 µM
# [20] = measured here: with BGB IC20 combination, at 0.5 µM
# [21] = measured here: with cisplatin IC20 combination, at 0.5 µM
# [22] = measured here: combination with cisplatin, at 0.5 µM
# [23] = measured here: combination with cisplatin, at 5 µM
# NAD(+) hydrolase SARM1 (Homo sapiens), sequence (Q6SZW1 whole entry, looked up, the tested form may be a part): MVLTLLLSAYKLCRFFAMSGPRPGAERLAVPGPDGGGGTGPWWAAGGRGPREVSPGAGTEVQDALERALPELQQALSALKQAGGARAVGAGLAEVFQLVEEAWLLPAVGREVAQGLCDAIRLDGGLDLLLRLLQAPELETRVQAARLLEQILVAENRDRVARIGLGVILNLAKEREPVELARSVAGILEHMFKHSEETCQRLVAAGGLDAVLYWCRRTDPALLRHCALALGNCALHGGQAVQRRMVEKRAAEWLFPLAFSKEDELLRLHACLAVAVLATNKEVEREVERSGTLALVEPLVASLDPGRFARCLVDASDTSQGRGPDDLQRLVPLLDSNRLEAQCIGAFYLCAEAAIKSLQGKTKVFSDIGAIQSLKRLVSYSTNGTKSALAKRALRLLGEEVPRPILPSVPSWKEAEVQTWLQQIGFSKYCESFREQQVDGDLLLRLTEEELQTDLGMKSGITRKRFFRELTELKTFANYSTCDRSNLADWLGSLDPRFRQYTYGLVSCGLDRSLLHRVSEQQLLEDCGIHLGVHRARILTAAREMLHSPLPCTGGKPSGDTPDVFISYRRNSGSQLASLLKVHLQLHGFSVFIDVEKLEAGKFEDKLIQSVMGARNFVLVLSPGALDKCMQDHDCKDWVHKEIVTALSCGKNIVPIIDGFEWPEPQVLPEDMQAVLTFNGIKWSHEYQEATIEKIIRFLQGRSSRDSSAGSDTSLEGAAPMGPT
# Mitogen-activated protein kinase 7 (Homo sapiens), sequence (Q13164 whole entry, looked up, the tested form may be a part): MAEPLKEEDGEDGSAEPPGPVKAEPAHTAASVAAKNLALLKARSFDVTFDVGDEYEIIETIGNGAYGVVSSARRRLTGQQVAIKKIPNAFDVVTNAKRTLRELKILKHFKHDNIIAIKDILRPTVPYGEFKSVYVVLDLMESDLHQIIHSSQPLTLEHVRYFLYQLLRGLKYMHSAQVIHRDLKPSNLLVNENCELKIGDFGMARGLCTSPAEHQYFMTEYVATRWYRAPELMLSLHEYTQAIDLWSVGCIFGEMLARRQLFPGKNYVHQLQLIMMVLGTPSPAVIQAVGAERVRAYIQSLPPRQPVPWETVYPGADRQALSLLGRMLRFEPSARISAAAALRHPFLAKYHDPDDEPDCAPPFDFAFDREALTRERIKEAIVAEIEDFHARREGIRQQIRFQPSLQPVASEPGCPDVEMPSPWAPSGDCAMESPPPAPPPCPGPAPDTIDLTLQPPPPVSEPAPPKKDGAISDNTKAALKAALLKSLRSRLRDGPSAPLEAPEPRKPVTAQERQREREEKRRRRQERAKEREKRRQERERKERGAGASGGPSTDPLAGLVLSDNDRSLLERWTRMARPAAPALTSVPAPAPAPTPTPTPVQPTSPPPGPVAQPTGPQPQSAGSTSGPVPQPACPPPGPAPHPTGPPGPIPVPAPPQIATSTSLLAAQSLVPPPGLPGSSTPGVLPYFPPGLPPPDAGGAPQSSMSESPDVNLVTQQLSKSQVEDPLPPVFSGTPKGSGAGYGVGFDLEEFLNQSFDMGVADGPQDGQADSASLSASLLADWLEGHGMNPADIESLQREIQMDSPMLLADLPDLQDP
structure (smiles),measurement,setting,value
O=NN(CCCl)C(=O)NCCCl,remaining NAD,[1],10 nM (inactive)
same,luciferase signal,[2],204 AU (inactive)
same,z-score,[3],-0.84 (inactive)
same,inhibition,"[4]; at 0.5 µM, stronger effect = higher value",-2.88% (inactive)
same,inhibition,"[4]; measured here: combination with BGB IC20, at 0.005 µM",-4.26%
same,inhibition,"[4]; measured here: combination with BGB IC40, at 0.005 µM",-31.6%
same,inhibition,[4]; [19],-3.31%
same,inhibition,"[4]; measured here: combination with cisplatin, at 0.5 µM, stronger effect = higher value",2.24%
same,inhibition,"[4]; measured here: combination with cisplatin, at 5 µM, stronger effect = higher value",-36.8%
same,inhibition,"[5]; BGB combo, at 5 µM",-14.5%
same,inhibition,[5]; at 0.5 µM,6.29% (inactive)
same,inhibition,"[5]; cisplatin combo, at 5 µM",-3.04%
same,inhibition,[5]; [20],11.2%
same,inhibition,[5]; [21],-4.17%
same,inhibition,"[5]; single agent, at 5 µM",-8.15%
same,inhibition,"[6]; BGB IC20 combo, at 0.005 µM",5.44%
same,inhibition,"[6]; BGB IC40 combo, at 0.005 µM",-42.6%
same,inhibition,"[6]; BGB IC40 combo, at 0.05 µM",-39%
same,inhibition,[6]; at 0.5 µM,-40.7% (inactive)
same,inhibition,"[6]; cisplatin combo, at 0.05 µM",-44.5%
same,inhibition,"[6]; cisplatin combo, at 0.5 µM",-65.9%
same,inhibition,"[6]; cisplatin combo, at 5 µM",-35.2%
same,inhibition,"[6]; measured here: 5 uM single agent, at 5 µM",-15.7%
same,inhibition,[7]; at 0.5 µM,-12.2% (inactive)
same,inhibition,[7]; [19],-13.6%
same,inhibition,[7]; [22],10.3%
same,inhibition,[7]; [23],-12%
same,inhibition,[8]; at 0.5 µM,-10.6% (inactive)
same,inhibition,"[8]; measured here: with BGB IC20, at 0.5 µM",-23%
same,inhibition,"[8]; measured here: with BGB IC20, at 5 µM",17.7%
same,inhibition,"[8]; measured here: with cisplatin IC20, at 0.5 µM",-10.4%
same,inhibition,"[8]; measured here: with cisplatin IC20, at 5 µM",11.5%
same,inhibition,"[8]; single agent, at 5 µM",11%
same,inhibition,[9]; at 0.5 µM,-22.8% (inactive)
same,inhibition,"[9]; measured here: combination with BGB at IC20, at 0.5 µM",-7.62%
same,inhibition,"[9]; measured here: combination with cisplatin at IC20, at 0.5 µM",2.1%
same,inhibition,[10]; at 0.5 µM,-9.81% (inactive)
same,inhibition,"[10]; measured here: combo with BGB at IC20, at 0.5 µM",-13.2%
same,inhibition,"[10]; measured here: combo with cisplatin at IC20, at 0.5 µM",-3.83%
same,inhibition,[11]; at 0.5 µM,-5.7% (inactive)
same,inhibition,"[11]; measured here: inhibition with BGB combination, at 0.05 µM",-21%
same,inhibition,"[11]; measured here: inhibition with cisplatin combination, at 0.05 µM",-12%
same,inhibition,[12]; at 0.5 µM,-21.9% (inactive)
same,inhibition,[12]; [22],-14.5%
same,inhibition,[12]; [23],-18.3%
same,inhibition,[13]; at 0.5 µM,-8.21% (inactive)
same,inhibition,"[13]; measured here: BGB combination, at 0.5 µM",-10%
same,inhibition,"[13]; measured here: BGB combination, at 5 µM",-8.63%
same,inhibition,"[13]; measured here: cisplatin combination, at 0.5 µM",-2.04%
same,inhibition,"[13]; measured here: cisplatin combination, at 5 µM",-6.22%
same,inhibition,"[14]; BGB combination, concentration series, at 5 µM",3.47%
same,inhibition,[14]; at 0.5 µM,-1.58% (inactive)
same,inhibition,"[14]; cisplatin combination, concentration series, at 5 µM",19.3%
same,inhibition,[15],12.8% (inactive)
same,inhibition,[15]; measured here: combo with BGB IC20,26.4%
same,inhibition,[15]; measured here: combo with cisplatin IC20,2.42%
same,inhibition,[16]; at 0.5 µM,-12.6% (inactive)
same,inhibition,"[16]; cisplatin combination, at 0.5 µM",-0.565%
same,inhibition,"[16]; cisplatin combination, at 5 µM",5.72%
same,inhibition,"[16]; measured here: BGB IC40 combination 0.05 uM, at 0.05 µM",22.3%
same,inhibition,"[16]; single agent, at 5 µM",10.8%
same,inhibition,[17]; at 0.5 µM,-5.05% (inactive)
same,inhibition,"[17]; cisplatin combo, at 5 µM",-0.239%
same,inhibition,"[17]; measured here: BGB IC40 combination, at 0.05 µM",-34.5%
same,inhibition,[17]; [22],22.9%
same,inhibition,"[17]; single agent, at 5 µM",-38.3%
same,inhibition,[18]; at 0.5 µM,-14.2% (inactive)
same,inhibition,[18]; [20],-17.2%
same,inhibition,[18]; [21],-12.8%
same,inhibition,"[18]; single agent, at 0.05 µM",-3.95%
same,inhibition,"[18]; single agent, at 5 µM",10.1%
CN(C)CCC=C1c2ccccc2C=Cc2ccccc21,remaining NAD,[1],10 nM (inactive)
same,luciferase signal,[2],52 AU (inactive)
same,z-score,[3],-1.16 (inactive)
CC(=O)OC/C=C(C)/C=C/C=C(C)/C=C/C1=C(C)CCCC1(C)C,remaining NAD,[1],10 nM (inactive)
same,luciferase signal,[2],96 AU (inactive)
same,z-score,[3],-0.205 (inactive)
Cc1ccc(C(=O)Nc2ccc(S(=O)(=O)O)c3cc(S(=O)(=O)O)cc(S(=O)(=O)O)c23)cc1NC(=O)c1cccc(NC(=O)Nc2cccc(C(=O)Nc3cc(C(=O)Nc4ccc(S(=O)(=O)O)c5cc(S(=O)(=O)O)cc(S(=O)(=O)O)c45)ccc3C)c2)c1,remaining NAD,[1],10 nM (inactive)
same,luciferase signal,[2],48 AU (inactive)
same,z-score,[3],4.14 (active) and 1.81 (inactive) and 0.955 (inactive)
Clc1ccccc1C(c1ccccc1)(c1ccccc1)n1ccnc1,remaining NAD,[1],10 nM (inactive)
same,luciferase signal,[2],72 AU (inactive)
same,z-score,[3],-1.52 (inactive) and -1.44 (inactive)
CC(C)(Oc1ccc(Cl)cc1)C(=O)O,remaining NAD,[1],10 nM (inactive)
same,luciferase signal,[2],72 AU (inactive)
same,z-score,[3],0.98 (inactive)
CC(C)COCC(CN(Cc1ccccc1)c1ccccc1)N1CCCC1 (stereo not given),remaining NAD,[1],10 nM (inactive)
same,luciferase signal,[2],280 AU (inactive)
same,z-score,[3],-0.24 (inactive) and -2.13 (inactive)
CCCN(CCC)C(=O)C(CCC(=O)O)NC(=O)c1ccccc1 (stereo not given),remaining NAD,[1],10 nM (inactive)
same,luciferase signal,[2],108 AU (inactive)
same,z-score,[3],0.665 (inactive)
Fc1ccc(C(c2ccc(F)cc2)N2CCN(C/C=C/c3ccccc3)CC2)cc1,remaining NAD,[1],10 nM (inactive)
same,luciferase signal,[2],116 AU (inactive)
same,z-score,[3],-1.04 (inactive) and -1.24 (inactive) and -2.23 (inactive)
